Among the data in PubChem BioAssay (NCI) are growth values, retold here.

This is part of a sample that, as a whole, favours compounds with a hit. Of some 83,000 tested, about 20% had one in any assay.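 Treatment: one concentration, 48 hours, 96-well format. Scoring: percent growth, with anything below 10 considered active.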 A number with no mark means an inactive call. Calls of active or inactive are those of the source.

Assay in all cases: NCI-60 one-dose screen, 48 h (100 = growth as untreated, 0 = no growth, -100 = all killed)
Holding throughout (details): 10 µM unless noted

Assay [1] deals with DU-145 prostate.
The test system of assay [2] is K-562 leukemia.
Assay [3] deals with MALME-3M melanoma.
Assay [4] has as its system MDA-MB-231 breast.
For assay [5], the system named is RXF 393 renal.
Assay [6] concerns SF-268 CNS.
Assay [7] deals with SF-295 CNS.
In assay [8] the test system is SF-539 CNS.
For assay [9], the system named is UACC-257 melanoma.
Assay [10] has as its system M14 melanoma.

Consider `CC(=O)OC1Oc2cc(C)c(C)cc2-c2oc(=O)c(-c3cc4ccc(N(C)C)cc4oc3=O)cc21` (stereo not given), for which the growth was 85.8% in assay [1]; 11.4% in [2]; 68.1% in assay [3]; 75.8% in assay [4]; 45.9% in assay [5]; 84.8% in [6]. The growth in assay [7] was 54.9%; in assay [8], 81.4%; in assay [9] it was 73.4%; in assay [10] it was 86.7%.

With `COc1ccc(-n2cc(-c3ccccc3)c3c(SCC(=O)N/N=C/c4ccc([N+](=O)[O-])cc4)ncnc32)cc1`, the growth in assay [1] was 114%; in assay [2], 110%; in assay [3] it was 110%; in assay [4], 102%; in assay [5], 113%; in [6], 98.5%. In addition, the growth in assay [7] was 105%; in assay [8], 97.9%; in [9], 107%; in [10], 108%.

Take `CNc1cc2nc3cc(NC)c(C)cc3cc2cc1C`: the growth is 18.5% in assay [1]; 21.1% in assay [2]; 41.3% in [3]; 28.7% in [4]; 11.9% in assay [5]; 11.3% in [6]. The growth in [7] was 10%; in assay [8] it was 10.4%; in [9] it was 29.2%; in assay [10] it was 24.8%.

Take `O=C(Nc1nc(-c2ccccc2)cc(-c2ccc(Cl)cc2)n1)c1ccncc1`: the growth is 103% in [1]; 93.5% in assay [2]; 99.3% in assay [3]; 94.8% in assay [4]; 85.7% in assay [5]; 94.5% in [6]. The growth in [7] is 100%; in assay [8], 102%; in assay [9], 104%; in assay [10], 104%.

Take `C=C(C[n+]1ccccc1)[C@@H]1CC[C@]2(C(=O)OC)CC[C@]3(C)[C@H](CC[C@@H]4[C@@]5(C)CC[C@H](O)C(C)(C)[C@@H]5CC[C@]43C)[C@@H]12`: the growth in assay [1] is 114%; in assay [2], 95.7%; in assay [3] it was 103%; in [4], 114%; in assay [5] it was 106%; in [6], 97%. Besides, the growth was 103% in [7], 91.2% in assay [8], 100% in assay [9] and 102% in [10].

Turning to `O=c1c(/C=C/c2ccco2)nnc(SCCN2CCOCC2)n1/N=C/c1ccc([N+](=O)[O-])cc1`, the growth was 111% in assay [1]; 93.3% in [2]; 95.9% in assay [3]; 103% in assay [4]; 87.6% in assay [5]; 96.5% in assay [6]. For the same compound, the growth in assay [7] was 107%; in assay [8], 94%; in assay [9], 94.1%; in assay [10] it was 99.9%.

For the compound `CCCCCCCCCCCCNC(=O)[C@H]1CSC(c2ccc(OC)c(F)c2)N1` (stereo not given in full), the growth in assay [1] is -87.6% (active); in assay [2] it was -52.7% (active); in [3], -92.3% (active); in assay [4] it was -88.3% (active); in [5] it was -96.1% (active); in assay [6], -69.2% (active). Moreover, the growth in assay [7] is -88.4% (active); in [8] it was -94.3% (active); in [9] it was -94.1% (active); in assay [10], -89.6% (active).

In the case of `CC1=CC(=O)CC(C)(C)[C@@]1(O)/C=C/[C@@H](C)O`, the growth in assay [1] is 108%; in assay [2], 115%; in [3], 102%; in assay [4] it was 93.3%; in assay [5], 93.3%; in [6] it was 98.1%. Also, the growth in assay [7] was 91.5%; in assay [8] it was 102%; in assay [9] it was 89.1%; in assay [10], 102%.

For `O=C(/C=C\c1ccc2ccccc2n1)c1cc(Cl)ccc1O`, the growth in assay [1] was 93.3%; in assay [2], 79.4%; in assay [3], 80.5%; in assay [4] it was 78.3%; in assay [5] it was 84.2%; in assay [6] it was 71.6%. Also, the growth in assay [7] was 69.9%; in assay [8], 87.2%; in assay [9], 84.9%; in assay [10], 84.6%.

Take `CCN(CC)CC(C)Nc1ccc([N+](=O)[O-])c2sc3ccccc3c(=O)c12` (stereo not given): the growth is 27.6% in assay [1]; -14.2% (active) in assay [2]; -6.6% (active) in assay [3]; 51.5% in assay [4]; 32.4% in assay [5]; 27.3% in assay [6]. For the same compound, the growth in [7] was 25%; in [8], 29.5%; in assay [9] it was -10.4% (active); in assay [10], 44.9%.

On to `C=CC[N+]1(CCO)CCN=C1CCCCCCCCCCCCC` (stereo not given), for which the growth was -90.4% (active) in [1]; -53.9% (active) in assay [2]; -61.9% (active) in [3]; -70.1% (active) in [4]; -55.3% (active) in assay [5]; -60.6% (active) in assay [6]. Besides, the growth in [7] is 47.5%; in [8] it was -96.6% (active); in assay [9], -80.3% (active); in assay [10], -86.2% (active).

As to `CC[C@]12C=CCN3CC[C@@]4(c5ccc(OC)cc5N(C)[C@H]4[C@@](O)(C(=O)OC)[C@@H]1OC(=O)CCC(=O)N[C@@H](Cc1c[nH]c4ccccc14)C(=O)OC)[C@@H]32`, the growth was 99.4% in assay [1]; 85.7% in assay [2]; 57.2% in [3]; 67.6% in [4]; 15.5% in assay [5]; 85.5% in [6]. The growth is 99.3% in assay [7], 102% in [8], 67% in assay [9] and 97.3% in assay [10].

As to `CN(CC(=O)N(Cc1ccc(C2CCCCC2)cc1)c1ccc(C(=O)NO)cc1)S(=O)(=O)c1c(F)c(F)c(F)c(F)c1F`, the growth in assay [1] was 78.3%; in assay [2], 20.6%; in assay [3], 86.4%; in [4], 40.3%; in [5], 71.2%; in assay [6], 87%. The growth is 108% in assay [7], 92.7% in assay [8], 102% in [9] and 67.9% in assay [10].
